# Measured values published in PubChem BioAssay (NCATS).
# Where “and” joins values, the source holds several entries; their conditions need not be identical. Equal entries are not always repeated. Inconclusive results are not listed. Where a call stands in place of a potency, no number is given. Some structures have more than one record in an assay (separate samples or runs), and their calls can disagree. Calls of active or inactive are those of the source. Unless noted, calls come from the whole dose curve; as a rule, active = well fitted curve in the direction sought with a large enough effect; inconclusive = small, poorly fitted or top-dose-only effect, or another doubt; inactive = no such curve, though single readings can be large; an effect the other way counts as inactive or inconclusive.
# Legend:
# [1] = AP1 Signaling Pathway (AID 357; active = well fitted curve in either direction with a large enough effect, not every such curve was filed as active;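 note: ME-180 reporter cells stimulated with EGF at its EC50 level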)
# Method in brief: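 A ratiometric CCF4 readout (405 nm excitation; 460 and 530 nm emission) quantified AP-1-driven beta-lactamase in ME-180 cells after 5 h with compound and EC50 EGF; AC50 values were derived for activators and inhibitors.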
# [2] = molecular target: Cytochrome P450 1A2 (Homo sapiens) (UniProt P05177); assay: p450-cyp1a2 (AID 410; calls by dose curve; note: potency is the fitted concentration of half-maximal effect)
# Sequence of Cytochrome P450 1A2 (Homo sapiens) (P05177 whole entry, looked up): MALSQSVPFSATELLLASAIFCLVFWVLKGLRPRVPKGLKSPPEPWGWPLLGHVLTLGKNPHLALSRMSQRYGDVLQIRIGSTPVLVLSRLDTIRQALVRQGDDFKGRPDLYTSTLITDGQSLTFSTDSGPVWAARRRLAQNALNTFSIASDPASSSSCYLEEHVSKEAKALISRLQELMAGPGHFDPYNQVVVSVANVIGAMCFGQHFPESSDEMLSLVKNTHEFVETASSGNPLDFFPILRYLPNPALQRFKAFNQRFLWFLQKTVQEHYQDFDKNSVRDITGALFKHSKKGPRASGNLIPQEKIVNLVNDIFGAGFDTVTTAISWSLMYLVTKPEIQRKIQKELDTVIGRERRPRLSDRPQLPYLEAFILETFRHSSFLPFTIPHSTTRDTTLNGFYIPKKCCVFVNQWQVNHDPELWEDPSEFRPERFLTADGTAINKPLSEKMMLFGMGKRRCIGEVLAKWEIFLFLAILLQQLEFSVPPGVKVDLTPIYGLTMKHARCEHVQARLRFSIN
# Method in brief: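 O-Demethylation of luciferin 6' methyl ether by human CYP1A2 is monitored as luciferase luminescence. Substrate sits at Km (100uM); enzyme is 20nM. Values are scaled to 57 uM furafylline as maximal inhibition.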
# [3] = NFAT Signaling Pathway (AID 444; active = well fitted curve in either direction with a large enough effect, not every such curve was filed as active;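 note: carbachol stimulus at about its EC50 of 1 µM final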); settings: Jurkat NFAT-bla M1, carbachol, beta-lactamase ratio, 5 h; at 38 µM (top of the series)
# Method in brief: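 Jurkat cells carrying an NFAT-driven β-lactamase reporter and co-transfected muscarinic M1 receptor were treated with compound plus carbachol (1 uM final, an EC50 level) for 5 h at 37 °C. CCF4 loading followed for 1 h at RT; 460/530 nm ratio gave %activity.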
# [4] = Stat Signaling Pathway (AID 446; active = well fitted curve in either direction with a large enough effect, not every such curve was filed as active;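 note: ME-180 cervical cancer cells given 40 pM IL-6 alongside compound; SIE-controlled beta-lactamase reporter measured as 460/530 nm FRET emission ratio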)
# Method in brief: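 Compound effects on IL-6-induced STAT reporter activity were measured in ME-180 cells. After overnight culture, cells were co-treated with 40 pM IL-6 for 5 hrs before beta-lactamase substrate loading at room temperature.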
# [5] = molecular target: Glucocorticoid receptor (Homo sapiens) (UniProt P04150); assay: GR-GFP Redistribution (AID 450;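 active = compounds whose dose series gives a full or clear partial fitted curve of increased nuclear translocation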; note: potency is the fitted concentration of half-maximal effect); settings: U2OS GR-GFP nuclear translocation, laser cytometry, 2 h
# Sequence of Glucocorticoid receptor (Homo sapiens) (P04150 whole entry, looked up, the tested form may be a part): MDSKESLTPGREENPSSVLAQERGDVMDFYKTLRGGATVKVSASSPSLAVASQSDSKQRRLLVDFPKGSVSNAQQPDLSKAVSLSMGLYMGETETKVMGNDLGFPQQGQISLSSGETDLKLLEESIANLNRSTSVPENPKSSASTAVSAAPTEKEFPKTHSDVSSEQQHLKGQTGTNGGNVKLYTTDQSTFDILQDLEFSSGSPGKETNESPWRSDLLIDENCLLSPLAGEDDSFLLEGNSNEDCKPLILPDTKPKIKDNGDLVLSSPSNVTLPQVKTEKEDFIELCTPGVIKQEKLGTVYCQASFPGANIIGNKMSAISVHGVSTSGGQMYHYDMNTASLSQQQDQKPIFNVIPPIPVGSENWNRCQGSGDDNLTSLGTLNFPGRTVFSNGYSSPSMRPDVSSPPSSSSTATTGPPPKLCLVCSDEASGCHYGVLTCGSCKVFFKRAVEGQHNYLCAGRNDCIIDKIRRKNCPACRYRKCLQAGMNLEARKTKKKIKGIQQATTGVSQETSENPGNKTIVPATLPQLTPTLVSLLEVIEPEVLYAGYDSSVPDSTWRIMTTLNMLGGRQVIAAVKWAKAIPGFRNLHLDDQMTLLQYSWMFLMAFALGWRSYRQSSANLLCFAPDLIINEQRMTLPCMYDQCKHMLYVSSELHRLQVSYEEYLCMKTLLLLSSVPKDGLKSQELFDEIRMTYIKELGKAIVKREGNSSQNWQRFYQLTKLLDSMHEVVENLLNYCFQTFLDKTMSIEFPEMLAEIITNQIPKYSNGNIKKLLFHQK
# [6] = molecular target: Glucocorticoid receptor (Homo sapiens) (UniProt P04150); assay: GR-EFC Redistribution (AID 451; calls by dose curve; note: potency is the fitted concentration of half-maximal effect); settings: CHO-K1 GR-EFC translocation, beta-gal luminescence, 2 h
# Method in brief: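 CHO-K1 cells stably expressing nuclear-localized β-gal enzyme acceptor and GR fused C-terminally to the enzyme donor fragment; ligand-driven nuclear translocation restores β-gal by complementation. Compounds titrated up to 46 uM final, 2 h at 37 °C; luminescence read.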
# [7] = molecular target: Mitogen-activated protein kinase 10 (Mus musculus) (UniProt Q61831); assay: JNK3 AlphaScreen Assay (AID 530; active = well fitted curve in either direction with a large enough effect, not every such curve was filed as active;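 note: kinase came from lysate of stimulated human HepG2 cells; signal reports phosphorylation of biotinylated GST-cJun 1-79 at Ser73 with 10 µM ATP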)
# Method in brief: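 Phosphorylation of biotinylated GST-cJun(1-79) at Ser73 is measured by AlphaScreen proximity luminescence. Enzyme is JNK3 in HepG2 lysates activated with interleukin-1beta and tumor necrosis factor alpha; ATP is 10 uM final.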
# [8] = molecular target: 3',5'-cyclic-AMP phosphodiesterase 4B (Homo sapiens) (UniProt Q07343); assay: qHTS Assay for Inhibitors of PDE-IV (AID 607; active = well fitted activation curve with a large enough effect in the main read-out, with a control signal flat, not every such curve was filed as active)
# Sequence of 3',5'-cyclic-AMP phosphodiesterase 4B (Homo sapiens) (Q07343 whole entry, looked up): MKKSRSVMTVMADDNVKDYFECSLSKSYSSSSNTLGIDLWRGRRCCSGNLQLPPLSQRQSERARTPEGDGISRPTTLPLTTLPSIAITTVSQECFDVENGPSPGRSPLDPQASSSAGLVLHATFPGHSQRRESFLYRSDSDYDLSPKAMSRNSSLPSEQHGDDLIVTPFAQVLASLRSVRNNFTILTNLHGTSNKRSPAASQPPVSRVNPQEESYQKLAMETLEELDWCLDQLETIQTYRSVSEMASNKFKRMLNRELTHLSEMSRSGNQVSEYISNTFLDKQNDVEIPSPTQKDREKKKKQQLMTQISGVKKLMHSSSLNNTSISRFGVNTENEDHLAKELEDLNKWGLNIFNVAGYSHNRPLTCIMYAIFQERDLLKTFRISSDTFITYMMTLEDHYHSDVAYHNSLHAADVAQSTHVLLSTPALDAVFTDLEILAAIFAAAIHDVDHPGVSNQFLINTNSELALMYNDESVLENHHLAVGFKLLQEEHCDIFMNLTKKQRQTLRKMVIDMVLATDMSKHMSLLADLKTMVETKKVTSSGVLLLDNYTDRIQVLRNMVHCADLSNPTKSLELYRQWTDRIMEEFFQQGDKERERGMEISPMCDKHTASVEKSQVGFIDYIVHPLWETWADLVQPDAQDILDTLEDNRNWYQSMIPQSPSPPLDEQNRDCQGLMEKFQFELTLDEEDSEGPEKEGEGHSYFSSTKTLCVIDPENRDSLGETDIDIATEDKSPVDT
# Method in brief: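 ACTOne HEK293 cells carry a modified cAMP-gated CNG channel and express endogenous PDE4; plated 1000 cells/well, compounds up to 22.9 uM final. Membrane-potential dye fluorescence (ex 535/em 590) was read; parental cells received 10 uM forskolin + 100 uM RO 20-1724.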
# [9] = molecular target: Guanine nucleotide-binding protein G(i) subunit alpha-1 (Homo sapiens) (UniProt P63096); assay: qHTS Assay for Inhibitors of RGS12 GoLoco Motif Activity (Green Fluorophore) (AID 879);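 note: negative values mean loss of peptide binding seen as reduced polarization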
# Sequence of Guanine nucleotide-binding protein G(i) subunit alpha-1 (Homo sapiens) (P63096 whole entry, looked up): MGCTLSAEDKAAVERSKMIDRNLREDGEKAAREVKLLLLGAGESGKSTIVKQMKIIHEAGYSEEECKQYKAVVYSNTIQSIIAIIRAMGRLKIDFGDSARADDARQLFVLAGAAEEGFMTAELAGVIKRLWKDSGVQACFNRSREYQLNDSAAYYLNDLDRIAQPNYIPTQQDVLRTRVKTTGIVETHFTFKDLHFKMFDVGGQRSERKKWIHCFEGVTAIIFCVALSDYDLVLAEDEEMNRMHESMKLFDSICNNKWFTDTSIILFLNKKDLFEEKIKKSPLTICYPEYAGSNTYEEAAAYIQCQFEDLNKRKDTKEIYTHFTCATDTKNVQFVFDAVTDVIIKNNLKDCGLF
# Method in brief: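 A drop in FITC polarization marked displacement of the FITC-tagged RGS12 GoLoco peptide (10 nM) from Gαi1 (50 nM). Compounds were incubated 10 min at room temperature in Tris pH 7.5 buffer containing 150 mM NaCl, 0.1 mM GDP and 0.05% NP40; unlabeled peptide titration served as control.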
# [10] = qHTS Assay for Identification of Small Molecule Antagonists for NFkB Signaling Pathway (AID 895; active = well fitted inhibition curve with a large enough effect in the signal ratio, with a control signal flat, not every such curve was filed as active; the % refers to the signal ratio)
# Method in brief: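 NFkB-bla ME-180 cervical carcinoma cells with beta-lactamase reporter under NFkB response element; compounds added, then TNF alpha at 10 pM final (EC50), 5 h at 37 C. LiveBLAzer substrate 2 h, room temperature; emission 460/530 nm at 405 nm excitation.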
# [11] = molecular target: Cytochrome P450 2C19 (Homo sapiens) (UniProt P33261); assay: qHTS Assay for Inhibitors and Substrates of Cytochrome P450 2C19 (AID 899); note: potency is the fitted concentration of half-maximal effect; nearly all actives have a fitted effect of over 60% in size
# Sequence of Cytochrome P450 2C19 (Homo sapiens) (P33261 whole entry, looked up): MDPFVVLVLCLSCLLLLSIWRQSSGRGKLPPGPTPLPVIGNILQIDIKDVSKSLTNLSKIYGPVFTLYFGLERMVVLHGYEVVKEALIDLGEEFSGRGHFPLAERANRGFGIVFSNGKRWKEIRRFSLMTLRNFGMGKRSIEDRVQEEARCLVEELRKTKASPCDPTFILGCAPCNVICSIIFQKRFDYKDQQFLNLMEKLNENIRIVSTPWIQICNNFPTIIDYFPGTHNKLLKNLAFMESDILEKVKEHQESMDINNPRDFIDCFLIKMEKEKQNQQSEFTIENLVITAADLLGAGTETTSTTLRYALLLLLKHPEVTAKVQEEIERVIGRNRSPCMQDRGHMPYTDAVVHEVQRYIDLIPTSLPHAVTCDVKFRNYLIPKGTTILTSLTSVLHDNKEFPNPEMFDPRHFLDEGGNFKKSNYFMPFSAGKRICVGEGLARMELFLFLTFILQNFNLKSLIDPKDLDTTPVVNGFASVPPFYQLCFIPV
# Method in brief: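 Human CYP2C19 (5nM) with Luciferin-H EGE at 10uM (its KM) in 50mM KPO4 was preincubated with compound for 10 min at 37C. NADPH regeneration started a 60 min 37C reaction. Luciferin was read by luminescence, normalized to 57uM ketoconazole.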
# [12] = qHTS Assay for Identification of Small Molecule Agonists for Hypoxia Response Element Signaling Pathway (AID 914; active = well fitted activation curve with a large enough effect in the signal ratio, with a control signal flat, not every such curve was filed as active; the % refers to the signal ratio); settings: ME-180 (cervical carcinoma) HRE-bla reporter, beta-lactamase ratio, CoCl2, 17 h; activation: stronger effect = higher value
# Method in brief: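 Cells were plated overnight, pin-dosed with compound in a titration series, co-stimulated with EC50 CoCl2 and incubated 17 hours at 37 degrees Celsius. CCF4 substrate was then loaded, and AC50 values came from the 460nm/530nm ratio.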
# [13] = qHTS Assay for Identification of Small Molecule Agonists for Thrombopoietin (TPO) Signaling Pathway (AID 917)
# Method in brief: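 Stimulation at the TPO EC50 (26 pM final) was used to detect activators. Ba/F3 mouse cells bearing human TPO receptor and a luciferase reporter under the Glycoprotein IIb promoter were exposed to compounds for 24 hrs at 37 C.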
# [14] = molecular target: Muscarinic acetylcholine receptor M1 (Rattus norvegicus) (UniProt P08482); assay: qHTS Assay for Antagonists of Acetylcholine Muscarinic M1 Receptor: Measurement of IP-One Response (AID 944); note: nearly all actives have a fitted effect of over 75% in size
# Sequence of Muscarinic acetylcholine receptor M1 (Rattus norvegicus) (P08482 whole entry, looked up): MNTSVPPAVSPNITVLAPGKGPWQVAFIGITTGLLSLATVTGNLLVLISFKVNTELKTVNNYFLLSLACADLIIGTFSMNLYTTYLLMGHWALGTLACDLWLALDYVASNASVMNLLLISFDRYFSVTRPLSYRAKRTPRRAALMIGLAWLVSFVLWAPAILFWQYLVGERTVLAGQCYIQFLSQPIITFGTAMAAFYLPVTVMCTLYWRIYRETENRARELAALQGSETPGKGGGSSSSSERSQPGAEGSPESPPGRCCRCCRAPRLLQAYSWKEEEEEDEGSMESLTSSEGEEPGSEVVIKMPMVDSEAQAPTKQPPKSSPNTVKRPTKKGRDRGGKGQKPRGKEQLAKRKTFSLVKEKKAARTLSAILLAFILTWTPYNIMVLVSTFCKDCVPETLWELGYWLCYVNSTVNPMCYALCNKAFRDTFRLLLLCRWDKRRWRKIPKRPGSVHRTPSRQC
# Method in brief: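 Antagonist mode with rat M1 receptor transfected into CHO cells. Compound is added first for 10 min, carbachol at its EC80 follows for 30 min, and lysis reagents then allow TR-FRET detection of accumulated IP1.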
# [15] = molecular target: Pyruvate kinase (Leishmania mexicana) (UniProt Q27686); assay: qHTS Validation Assay for Inhibitors of Leishmania Mexicana Pyruvate Kinase (AID 945)
# Sequence of Pyruvate kinase (Leishmania mexicana) (Q27686 2-499 E452W): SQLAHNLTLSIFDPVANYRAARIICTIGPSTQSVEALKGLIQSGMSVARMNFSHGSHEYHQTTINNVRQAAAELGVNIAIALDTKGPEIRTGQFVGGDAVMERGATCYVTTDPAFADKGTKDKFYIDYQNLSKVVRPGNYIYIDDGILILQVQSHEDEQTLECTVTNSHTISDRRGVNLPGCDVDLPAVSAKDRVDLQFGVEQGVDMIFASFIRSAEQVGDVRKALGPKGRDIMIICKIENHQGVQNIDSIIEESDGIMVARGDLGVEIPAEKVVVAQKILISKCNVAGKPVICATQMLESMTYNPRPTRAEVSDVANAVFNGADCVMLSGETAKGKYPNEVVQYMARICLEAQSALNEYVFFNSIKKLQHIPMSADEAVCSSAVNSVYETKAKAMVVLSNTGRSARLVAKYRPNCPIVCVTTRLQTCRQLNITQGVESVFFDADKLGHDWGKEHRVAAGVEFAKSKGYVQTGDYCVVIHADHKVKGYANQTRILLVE
# Method in brief: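 The enzyme is a highly purified E451W mutant of LmPYK used at 0.2 nM. It converts 0.5 mM PEP and 0.1 mM ADP over 1 h at room temperature; product ATP is quantified by luciferase luminescence relative to DMSO controls.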
# [16] = molecular target: Pyruvate kinase PKM (Homo sapiens) (UniProt P14618); assay: qHTS Assay for Activators of Human Muscle Pyruvate Kinase (AID 954; active = well fitted curve in the direction sought with a large enough effect, not every such curve was filed as active)
# Method in brief: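 A coupled luminescent readout tracked ATP made from ADP by purified PKM2. Final conditions included 0.1 nM enzyme, PEP and ADP at 0.5 and 0.1 mM, pH 7.2 imidazole buffer with BSA, and a one-hour room-temperature reaction.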
# [17] = molecular target: Alpha-galactosidase (Coffea arabica) (UniProt Q42656); assay: Counterscreen for Glucocerebrosidase Inhibitors: qHTS Assay for Coffee Bean alpha-Galactosidase at pH 4.5 (AID 957)
# Sequence of Alpha-galactosidase (Coffea arabica) (Q42656 whole entry, looked up): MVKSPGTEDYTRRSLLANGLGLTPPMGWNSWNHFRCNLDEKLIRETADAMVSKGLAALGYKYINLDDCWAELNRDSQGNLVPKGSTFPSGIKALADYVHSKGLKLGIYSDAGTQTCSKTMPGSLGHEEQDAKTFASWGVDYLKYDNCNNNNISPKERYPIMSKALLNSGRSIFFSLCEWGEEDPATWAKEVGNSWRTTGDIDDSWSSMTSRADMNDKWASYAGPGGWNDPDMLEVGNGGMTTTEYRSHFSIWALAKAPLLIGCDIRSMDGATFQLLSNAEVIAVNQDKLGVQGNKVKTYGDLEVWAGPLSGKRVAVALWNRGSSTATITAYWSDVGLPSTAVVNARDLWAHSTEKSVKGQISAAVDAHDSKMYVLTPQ
# Method in brief: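 Enzyme is added first (2 nM final), then compounds titrated from 0.7 nM to 77 uM, then 80 uM 4-methylumbelliferyl alpha-D-galactopyranoside; after 20 min at room temperature a pH 10 NaOH/glycine stop precedes fluorescence reading at 365/440 nm.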
# [18] = molecular target: Alpha-galactosidase A (Homo sapiens) (UniProt P06280); assay: Counterscreen for Glucocerebrosidase Inhibitors: qHTS Assay for Human alpha-Galactosidase at pH 4.5 (AID 992)
# Method in brief: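 Citrate buffer pH 4.5, Tween-20 0.005%. Enzyme 2 nM, substrate 80 uM, 20 min RT. Stop pH 10. Fluorescence Ex 365/Em 440. AC50 by Hill fit.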
# [19] = molecular target: alpha-glucosidase (Oryza sativa, rice) (UniProt Q653V4); assay: Counterscreen for Glucocerebrosidase Inhibitors: qHTS Assay for Rice alpha-Glucosidase at pH 5.0 (AID 997)
# Method in brief: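 Endpoint fluorogenic assay at pH 5.0: compounds (0.7 nM to 77 uM) titrated against 4 nM rice enzyme and 400 uM 4-MU-alpha-glucoside for 20 min at room temperature; NaOH/glycine stop, read ex 365/em 440 nm, Hill-fitted AC50.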
# [20] = molecular target: Alpha-galactosidase (Coffea arabica) (UniProt Q42656); assay: Counterscreen for Glucocerebrosidase Inhibitors: qHTS Assay for Coffee Bean alpha-Galactosidase at pH 5.9 (AID 998)
# Method in brief: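 In 50 mM citric acid pH 5.9 with 0.005% Tween-20, coffee bean enzyme hydrolyses 80 uM 4-MU alpha-D-galactopyranoside over 20 min at RT. Activity is normalized to controls; AC50 comes from Hill-modelled concentration-response data.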
# [21] = qHTS Assay for Lipid Storage Modulators (AID 1519; calls by dose curve); settings: Drosophila S3 cells, BODIPY lipid droplet/cell ratio, laser cytometry, cells loaded with oleic acid
# Method in brief: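 Cells seeded at 5,000 per well were treated with compounds over a concentration series and loaded with oleic acid (400 uM, as added). Lipid droplet fluorescence (488 nm excitation, 500-530 nm channel) was read by laser-scanning cytometry and normalized to 20 uM Triacsin C.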
# [22] = molecular target: DNA dC->dU-editing enzyme APOBEC-3G (Homo sapiens) (UniProt Q9HC16); assay: qHTS for inhibitors of Vif-A3G interactions: Validation (AID 588379)
# Sequence of DNA dC->dU-editing enzyme APOBEC-3G (Homo sapiens) (Q9HC16 whole entry, looked up): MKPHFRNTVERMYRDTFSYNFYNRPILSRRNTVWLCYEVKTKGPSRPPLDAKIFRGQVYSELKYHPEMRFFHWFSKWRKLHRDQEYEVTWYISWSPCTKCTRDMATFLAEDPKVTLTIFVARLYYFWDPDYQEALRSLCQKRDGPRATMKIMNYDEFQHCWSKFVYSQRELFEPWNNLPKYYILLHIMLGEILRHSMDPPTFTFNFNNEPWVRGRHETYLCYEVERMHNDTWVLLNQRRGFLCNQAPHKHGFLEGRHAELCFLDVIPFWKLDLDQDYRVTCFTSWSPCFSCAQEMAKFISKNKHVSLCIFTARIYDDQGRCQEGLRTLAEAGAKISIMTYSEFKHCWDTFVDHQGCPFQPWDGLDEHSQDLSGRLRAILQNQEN
# Method in brief: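 Yellow fluorescence (Ex 488, Em 500-530) of Vif-coexpressing HeLa A3G-eYFP cells, scanned by Acumen cytometer, reports blocked A3G degradation. Cells plated at 700/well overnight at 37 deg C before compound addition, then a further overnight compound incubation at 37 deg C.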
# [23] = system: Zika virus NS2B-NS3 protease; assay: Primary screen GU AMC qHTS for Zika virus inhibitors (AID 1347154); note: nearly all actives have a fitted effect of over 70% in size
# Method in brief: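 Unlinked Zika NS2B hydrophilic domain/NS3 protease domain noncovalent complex (25 nM final) in 10 mM Tris-HCl pH 8.0, 0.01% Tween 20, with AMC peptide substrate. Fluorescence (ex 340, em 450 nm) change over 15 min, room temperature; percent inhibition fitted to 4-parameter Hill equation.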
# [24] = Primary qHTS for small molecule stabilizers of the endoplasmic reticulum resident proteome: Secreted ER Calcium Modulated Protein (SERCaMP) assay (AID 1508630)
# Method in brief: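 The SH-SY5Y reporter protocol was run at 3 concentrations up to 38.3 uM (primary) or 11 concentrations (follow-up): 16 h compound, 100 nM thapsigargin for 4 h, then extracellular luciferase luminescence.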
compound,measurement,setting,value
Cc1o[nH]c(=O)c1C[C@H](N)C(=O)O,outcome,[1],inactive
same,Potency,[2],inactive and 31.6 µM (active)
same,"activity change, negative = inhibition",[3],-2.02% (inactive)
same,outcome,[4],inactive
same,Potency,[5],> 46 µM (inactive)
same,Potency,[6],> 46 µM (inactive)
same,outcome,[7],inactive
same,Potency,[8],inactive
same,outcome,[9],inactive
same,Potency,[10],inactive
same,Potency,[11],2.51 µM (active)
same,activation,[12],7.13% (inactive)
same,outcome,[13],inactive
same,Potency,[14],inactive
same,outcome,[15],inactive
same,outcome,[16],inactive
same,outcome,[17],inactive
same,outcome,[18],inactive
same,outcome,[19],inactive
same,outcome,[20],inactive
same,"activity change, negative = inhibition",[21]; at 57.5 µM (top of the series),5.07% (inactive) and 0.872% (inactive) and 1.49% (inactive)
same,max response,[21]; measured here: cell count channel max response,9.71% and 20.6% and -4.26%
same,max response,[21]; measured here: lipid channel max response,15.4% and 23.1% and -1.44%
same,Potency,[22],inactive
same,Potency,[23],inactive
same,Potency,[24],inactive
CCCCC/C=C\C=C\[C@H](CCCCCCCC(=O)O)OO,"activity change, negative = inhibition",[23],-1.43% [at 0.59 µM] (inactive)
same,"activity change, negative = inhibition",[24],-24.7% [at 0.478 µM] (inactive)
CC(Cc1cccc(C(F)(F)F)c1)NCCCc1ccccc1 (configuration not stated),Potency,[23],inactive
same,Potency,[24],inactive
NC1(c2ccccc2Cl)CCCCC1=O (configuration not stated),Potency,[23],inactive
same,Potency,[24],inactive
